RORg inh – ROR gamma (mouse) transcription inhibition; P51450; Drosophila S2 Gal4-RORgamma UAS-luciferase reporter, 20 h; AID 2551; 5.4% of 310,000 active; Potency, µM (highest dose often 53.6 µM), actives largely listed as inhibitors; also: nearly all actives have a fitted effect of over 60% in size
Target sequence (P51450 whole entry, looked up, the tested form may be a part): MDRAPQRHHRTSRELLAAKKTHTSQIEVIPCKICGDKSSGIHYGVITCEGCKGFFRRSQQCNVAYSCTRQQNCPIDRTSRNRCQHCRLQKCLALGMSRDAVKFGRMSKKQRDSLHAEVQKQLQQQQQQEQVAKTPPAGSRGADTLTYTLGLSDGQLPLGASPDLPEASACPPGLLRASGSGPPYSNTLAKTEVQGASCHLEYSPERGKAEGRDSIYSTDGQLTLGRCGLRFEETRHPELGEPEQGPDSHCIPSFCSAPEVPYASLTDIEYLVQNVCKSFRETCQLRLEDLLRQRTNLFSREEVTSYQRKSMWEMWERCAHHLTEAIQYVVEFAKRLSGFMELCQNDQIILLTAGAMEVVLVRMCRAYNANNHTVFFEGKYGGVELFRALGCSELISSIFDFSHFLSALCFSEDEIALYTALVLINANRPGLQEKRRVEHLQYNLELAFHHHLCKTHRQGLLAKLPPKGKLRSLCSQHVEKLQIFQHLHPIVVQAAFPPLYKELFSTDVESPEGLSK
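Using a luciferase readout, inhibitors were identified by reduced reporter activity in Drosophila cells coexpressing a copper-inducible Gal4–ROR gamma fusion and UAS-driven Photinus luciferase, incubated 20 hr after 700 uM copper sulfate.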
Gal4-VP16 FLuc – inhibits Gal4-VP16 luciferase reporter, ROR gamma counter-screen; Drosophila S2 Gal4-VP16 UAS-luciferase, luminescence, 20 h; Potency, µM (top dose mostly 53.6 µM), hits mostly inhibitors; AID 2546; 3.5% of 310,000 active;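 also: Gal4-VP16 expression switched on by copper sulfate through the metallothionein promoter; nearly all actives have a fitted effect of over 50% in size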
Luc counter – counter-screen: inhibitors of Kinase-Glo firefly luciferase; 0.28% of 200,000 active; AID 1379; Kinase-Glo luciferase, ATP luminescence, 8 min; Potency, µM (titrated, usually from 38.3 µM), usual class: inhibitors; Q27757; also: nearly all actives have a fitted effect of over 60% in size
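Substrate mix (final 50 mM imidazole pH 7.2, 50 mM KCl, 7 mM MgCl2, 10 uM ATP, 0.01% Tween 20, 0.05% BSA) plus pin-tool compound, then Kinase-Glo detection mix; 8 min ambient, luminescence read.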
Numbers stand for hits; 0 = inactive; ? = inconclusive; - = no result shown; [ ] = another dose, or the depositor's remark. Only some compounds are listed: those with a hit (about 6.2% of all), similar ones and a draw of the others. Calls follow the shape of the dose curve; as a rule, active = well fitted curve in the direction sought with a large enough effect; inconclusive = small, poorly fitted or top-dose-only effect, or another doubt; inactive = no such curve, though single readings can be large; an effect the other way counts as inactive or inconclusive.

SMILES | RORg inh | Gal4-VP16 FLuc | Luc counter
CN(C)c1ccc(CNc2ncn[nH]2)cc1 | 0 | 0 | 0
Cc1nnc(NC(=O)CSc2ccc3nnc(-c4ccccn4)n3n2)s1 | 0 | 0 | 0
N#Cc1c(-c2ccco2)c2c([nH]c1=S)CCCC2 | 0 | 0 | 0
CCOC(=O)c1sc(NC(=O)CSc2n[nH]c(-c3ccc(Cl)cc3Cl)n2)c(C#N)c1C | 11µM | ? | 0
COc1cc(SC)ccc1C(=O)Nc1nc2ccccc2[nH]1 | 0.1µM | 0.316µM | -
O=C(/C=C/c1ccc([N+](=O)[O-])cc1)NCc1cccnc1 | 0 | 0 | 0
O=[N+]([O-])/C(C(Cl)=C(Cl)Cl)=C(/Sc1ccccc1)N1CCCCC1 | 0 | 0 | -
CCc1ccc(N2CC(C(=O)N/N=C/c3cc([N+](=O)[O-])ccc3O)CC2=O)cc1 (stereo unspecified) | 4.5µM | 10µM | 0
O=C(Cc1ccccc1)Nc1ccccc1N1CCCC1 | 0 | 0 | 0
CCc1ccc(-c2cc(C)no2)cc1S(=O)(=O)NC(C)Cc1ccco1 (stereo unspecified) | 0 | 0 | -
O=C(CNC(=O)C1COc2ccccc2O1)N/N=C\c1ccccc1Cl (stereo unspecified) | 0 | 0 | -
CC(NC(=O)CCl)c1ccccc1Br (stereo unspecified) | 0 | 0 | -
CCOC(=O)c1c(NC(=O)CSc2nnc(-c3cccnc3)o2)sc(C(C)=O)c1C | 10µM | ? | 0
CCCCCCn1cc(C(=O)O)c(=O)c2ccccc21 | 0 | 0 | -
COc1cc(Cl)c(C)cc1NC(=O)c1cccc(OC)c1OC | 0 | 0 | 0
Cc1ccc(OCCN2CCN(C(=O)CCC(=O)Nc3nnc(CC(C)C)s3)CC2)cc1 | ? | 0 | -
O=[N+]([O-])c1ccc(-n2nnnc2-c2ccccc2)cc1 | 0 | 0 | 0
O=C(NC(=S)NNC(=O)[C@H]1C[C@@H]1c1ccccc1)c1ccc(F)cc1 | 10µM | ? | -
O=C(N/N=C/c1ccccc1)NC1CCCCC1 | 0 | 0 | 0
Cc1n[nH]c(=S)n1/N=C/c1ccccc1OCc1ccc(Cl)cc1Cl | 2.82µM | 7.08µM | 0
O=C(CCC(=O)Nc1ccc(Cl)cc1)N/N=C/c1ccc2c(c1)OCO2 | 0 | 14µM | -
Cc1cccc(NCc2nc3ccccc3n2C)c1 | 0 | 0 | 0
COCCC(=O)N1CCc2c([nH]c3ccccc23)C1C(C)(C)C (stereo unspecified) | 0 | 0 | 0
O=C(NC(=S)Nc1cccnc1Cl)c1ccco1 | ? | 0 | 0
CCn1c(-c2ccc(OC)c(OC)c2)n[nH]c1=S | 11µM | 0 | 0
SMILES | RORg inh | Gal4-VP16 FLuc | Luc counter
CCNc1nc(NCC)nc(N/N=C/c2ccccc2)n1 | 14µM | 0 | -
Cc1ccc(C)c(NC(=O)c2ccccn2)c1 | 0 | 0 | 0
C/C(CCc1ccc2c(c1)OCO2)=N\N=C(/N)SC1CC(=O)N(c2ccc(Cl)cc2)C1=O (stereo unspecified) | 8.9µM | ? | 0
Nc1nnnn1/N=C/C(Br)=C/c1ccccc1 | 3.16µM | ? | 0
CC(Sc1nnc(-c2ccccc2F)n1C1CC1)C(=O)NC(N)=O (stereo unspecified) | 0 | 0 | -
COc1ccc(-c2nnc(SCC(=O)Nc3cccc(Cl)c3)o2)cc1 | 0 | ? | 0
O=C1NC(=O)C2C3C=CC(C3)C12 (stereo unspecified) | 0 | 0 | -
CCN1CCCC1Cn1c(-c2ccccc2)nc2c(NCCOC)nc(C)nc21 (stereo unspecified) | 0 | 0 | 0
CC(/C=N/NC(=O)c1nn(C)c(C)c1Br)=C\c1ccccc1 | 0.159µM | ? | 0
CC(=O)c1ccc(N2CCN(Cc3nc(Cc4ccccc4)no3)CC2)cc1 | 3.5µM | ? | 0
c1ccc(-c2nc(-c3ccccc3)c(Nc3ccc4ccccc4c3)o2)cc1 | 0 | 0 | 0
COc1cc(Cl)c(C)cc1NC(=S)NN | 2.5µM | ? | 0
COc1ccccc1-c1cc(-c2ccccc2)nc(SC(C(N)=O)c2ccccc2)c1C#N (stereo unspecified) | 11µM | ? | 0
COc1ccc(OC)c(/C=C2\SC(N3CCCC(C)C3)=NC2=O)c1 (stereo unspecified) | 0 | 0 | -
COc1ccc(CC(=O)N2CCN(c3ccccn3)CC2)cc1OC | 0 | 0 | 0
